# Data from PubChem BioAssay (EPA / NIEHS).
# Values joined by “and” are separate entries in the source; they are usually repeats but may differ in a detail not shown here. Equal entries are not always repeated. Where a structure was tested more than once in an assay, its records may differ in their call. Active and inactive are the calls of the source. The calls were made as follows: active = hit-call score of the fitted dose curve at least 0.9, where 1 is the maximum; inactive = score below 0.9.
# Key:
# [1] = APR_HepG2_NuclearSize_72hr: Apredica 72-hour HepG2 Assay for Nuclear Size (AID 2282925); settings: high-content imaging, actives raise or lower the signal
# In short: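 Read-out: nuclear diameter from Hoechst 33342 images (ArrayScan, 20x, six fields/well), via cell-cycle image analysis. HepG2 were dosed 0.39–200 uM for 72 hr in 0.5% DMSO. Bidirectional fit relative to DMSO.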
# [2] = ATG_CRE_CIS: Attagene CIS-FACTORIAL HepG2 Assay for human cAMP Responsive Element (CRE) binding protein 3 (AID 2282926); settings: HepG2 CRE cis-reporter, Attagene multiplexed mRNA; actives raise or lower the signal
# In short: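 Cells carrying cis-regulated reporter constructs respond through their own endogenous factors. After 24 h treatment, RNA is reverse-transcribed, amplified, labelled and sized by capillary electrophoresis; up- and down-regulation are both scored against vehicle.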
# [3] = target: CCAAT/enhancer-binding protein beta (Homo sapiens) (UniProt P17676); experiment: ATG_C_EBP_CIS: Attagene CIS-FACTORIAL HepG2 Assay for human CCAAT/Enhancer Binding Protein (C/EBP) beta (AID 2282927); settings: HepG2 Attagene cis-factorial transcription factor reporter; actives raise or lower the signal
# Chain of CCAAT/enhancer-binding protein beta (Homo sapiens) (P17676 whole entry, looked up): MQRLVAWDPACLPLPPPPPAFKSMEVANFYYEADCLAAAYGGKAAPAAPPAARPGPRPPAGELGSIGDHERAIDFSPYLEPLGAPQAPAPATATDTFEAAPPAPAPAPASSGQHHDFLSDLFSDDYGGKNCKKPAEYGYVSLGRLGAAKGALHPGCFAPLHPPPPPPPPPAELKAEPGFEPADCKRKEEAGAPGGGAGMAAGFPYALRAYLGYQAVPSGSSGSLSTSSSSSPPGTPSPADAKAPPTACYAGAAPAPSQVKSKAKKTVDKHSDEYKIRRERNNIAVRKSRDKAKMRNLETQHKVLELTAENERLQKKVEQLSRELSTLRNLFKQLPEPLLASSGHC
# In short: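 HepG2, transient MRTU transfection, 24 h treatment. RT-PCR plus CE fluorescence; DMSO negative control, bidirectional fit.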
# [4] = ATG_CMV_CIS: Attagene CIS-FACTORIAL HepG2 Assay for human CMV (Internal Marker) (AID 2282928); settings: HepG2 CMV promoter reporter, transcription factor profiling; actives raise or lower the signal;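 also: endpoint acts as a background internal control marker rather than a target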
# In short: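 24 h chemical treatment, HepG2 with transient multi-reporter transfection; RNA → oligo(dT) RT → PCR → 6-FAM extension → HpaI digest → CE fluorescence. Bidirectional fit, DMSO negative control.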
# [5] = ATG_DR4_LXR_CIS: Attagene CIS-FACTORIAL HepG2 Assay for human Liver X Receptor (LXR), DR4 submotif (AID 2282929); settings: HepG2 Attagene DR4 cis-reporter, mRNA transcription; actives raise or lower the signal
# In short: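 Transiently transfected HepG2 liver cells; cis-regulated reporters; 24 h dosing. RT-PCR plus CE read-out of reporter mRNA. DMSO baseline, bidirectional curve fitting.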
# [6] = target: Aryl hydrocarbon receptor (Homo sapiens) (UniProt P35869); experiment: ATG_Ahr_CIS: Attagene CIS-FACTORIAL HepG2 Assay for human Aryl Hydrocarbon Receptor (Ahr) (AID 2282930); settings: HepG2 AhR cis-factorial reporter transcription; actives raise or lower the signal
# Chain of Aryl hydrocarbon receptor (Homo sapiens) (P35869 whole entry, looked up): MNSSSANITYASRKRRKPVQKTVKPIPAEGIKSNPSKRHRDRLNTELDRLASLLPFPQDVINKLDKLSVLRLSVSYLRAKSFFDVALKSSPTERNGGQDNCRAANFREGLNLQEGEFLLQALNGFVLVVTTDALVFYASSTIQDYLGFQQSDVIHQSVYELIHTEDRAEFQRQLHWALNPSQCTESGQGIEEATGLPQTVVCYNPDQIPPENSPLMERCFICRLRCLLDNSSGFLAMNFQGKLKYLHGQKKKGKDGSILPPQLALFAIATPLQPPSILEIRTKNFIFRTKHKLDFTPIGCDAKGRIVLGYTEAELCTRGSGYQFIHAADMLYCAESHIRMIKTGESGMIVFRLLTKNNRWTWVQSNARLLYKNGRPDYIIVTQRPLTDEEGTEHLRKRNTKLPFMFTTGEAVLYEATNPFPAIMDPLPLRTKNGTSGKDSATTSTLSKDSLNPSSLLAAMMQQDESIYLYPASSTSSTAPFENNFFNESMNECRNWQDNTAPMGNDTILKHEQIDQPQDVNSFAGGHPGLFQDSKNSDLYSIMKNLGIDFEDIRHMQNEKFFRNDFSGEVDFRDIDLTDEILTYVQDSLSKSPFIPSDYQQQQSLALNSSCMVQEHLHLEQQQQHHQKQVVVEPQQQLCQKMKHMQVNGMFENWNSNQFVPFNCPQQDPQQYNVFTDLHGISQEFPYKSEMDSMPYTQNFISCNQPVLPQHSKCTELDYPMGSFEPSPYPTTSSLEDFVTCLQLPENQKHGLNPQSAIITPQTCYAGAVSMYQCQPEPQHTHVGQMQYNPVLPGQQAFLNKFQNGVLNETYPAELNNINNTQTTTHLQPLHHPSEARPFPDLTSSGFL
# In short: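 Endogenous factor activity is tracked through cis-promoter reporter units transfected into HepG2 cells. Transcript levels at 24 h are read by fluorescent RT-PCR and capillary electrophoresis, with activity in either direction scored relative to DMSO.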
# [7] = ATG_AP_1_CIS: Attagene CIS-FACTORIAL HepG2 Assay for human Activator Protein 1 (AP-1) (AID 2282931); settings: HepG2 Attagene cis-factorial AP-1 reporter mRNA; actives raise or lower the signal
# In short: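 We transfected HepG2 cells transiently with a set of cis-regulated reporter transcription units, dosed them for 24 h, and quantified reporter mRNA via RT-PCR and capillary electrophoresis, scoring gain or loss of signal relative to DMSO.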
# [8] = ATG_AP_2_CIS: Attagene CIS-FACTORIAL HepG2 Assay for human Activator Protein 2 (AP-2) (AID 2282932); settings: HepG2 AP-2 cis-reporter, Attagene transcription factor profiling; actives raise or lower the signal
# In short: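 Read-out: fluorescent reporter mRNA via RT-PCR and capillary electrophoresis, 24 h post-dose in transiently transfected HepG2. Endogenous factors drive cis-promoter reporters; gain or loss of signal fitted bidirectionally against DMSO.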
# [9] = ATG_BRE_CIS: Attagene CIS-FACTORIAL HepG2 Assay for human Bone Morphogenetic Protein (BMP) Response Element (BRE) (AID 2282933); settings: HepG2 BMP response element reporter, Attagene transcription factor profiling; actives raise or lower the signal
# In short: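 Multiplexed cis-reporter assay, HepG2, 24 h exposure. mRNA from reporter units quantified via RT-PCR/CE; DMSO baseline; bidirectional curve fit.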
# [10] = target: Retinoic acid receptor alpha (Homo sapiens) (UniProt P10276); experiment: ATG_DR5_RAR_CIS: Attagene CIS-FACTORIAL HepG2 Assay for human Retinoic Acid Receptor Alpha (RARE), DR5 submotif (AID 2282934); settings: HepG2 Attagene cis-factorial RARE DR5 reporter, mRNA; actives raise or lower the signal;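 as to AC50: reporter responds to endogenous RAR alpha beta and gamma in HepG2 not RARA alone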
# Chain of Retinoic acid receptor alpha (Homo sapiens) (P10276 whole entry, looked up): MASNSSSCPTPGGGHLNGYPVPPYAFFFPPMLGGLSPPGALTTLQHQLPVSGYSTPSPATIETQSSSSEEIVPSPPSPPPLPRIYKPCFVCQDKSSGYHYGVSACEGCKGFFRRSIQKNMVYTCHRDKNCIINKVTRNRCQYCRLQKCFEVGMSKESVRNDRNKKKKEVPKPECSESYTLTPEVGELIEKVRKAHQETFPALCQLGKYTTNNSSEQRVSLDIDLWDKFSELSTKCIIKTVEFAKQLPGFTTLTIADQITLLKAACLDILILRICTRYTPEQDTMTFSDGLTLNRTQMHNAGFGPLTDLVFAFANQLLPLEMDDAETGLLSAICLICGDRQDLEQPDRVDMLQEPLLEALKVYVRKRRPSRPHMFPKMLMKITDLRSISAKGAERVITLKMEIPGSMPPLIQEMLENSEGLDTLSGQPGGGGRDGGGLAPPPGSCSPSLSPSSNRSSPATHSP
# In short: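 After 24 h of chemical exposure, transiently transfected HepG2 cells were lysed for total RNA; the DR5-regulated reporter transcript was quantified via RT-PCR and capillary electrophoresis, with activity fitted bidirectionally against DMSO.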
# [11] = target: Transcription factor E2F1 (Homo sapiens) (UniProt Q01094); experiment: ATG_E2F_CIS: Attagene CIS-FACTORIAL HepG2 Assay for human E2F Transcription Factor 1 (AID 2282935); settings: HepG2 Attagene cis-reporter, E2F reporter RNA transcripts; actives raise or lower the signal
# Chain of Transcription factor E2F1 (Homo sapiens) (Q01094 whole entry, looked up): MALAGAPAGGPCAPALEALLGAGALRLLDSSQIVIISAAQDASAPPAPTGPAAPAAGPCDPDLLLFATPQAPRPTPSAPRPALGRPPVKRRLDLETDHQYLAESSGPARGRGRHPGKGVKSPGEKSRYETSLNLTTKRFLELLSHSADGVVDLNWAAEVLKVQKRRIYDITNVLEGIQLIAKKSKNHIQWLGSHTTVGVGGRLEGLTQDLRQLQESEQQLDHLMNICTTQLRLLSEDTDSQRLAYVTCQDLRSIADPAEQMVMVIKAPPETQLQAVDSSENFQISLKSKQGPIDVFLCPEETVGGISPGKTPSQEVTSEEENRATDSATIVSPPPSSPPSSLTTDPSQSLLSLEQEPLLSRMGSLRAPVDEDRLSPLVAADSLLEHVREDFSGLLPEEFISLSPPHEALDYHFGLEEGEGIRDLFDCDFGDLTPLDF
# In short: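 Transient MRTU transfection of HepG2; 24 h compound exposure; RNA → oligo(dT) RT → PCR → FAM label → HpaI cut → CE fluorescence. Gain/loss of signal fit against DMSO.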
# [12] = ATG_E_Box_CIS: Attagene CIS-FACTORIAL HepG2 Assay for human Enhancer Box (E-box) (AID 2282936); settings: HepG2 E-box cis-reporter transcription, actives raise or lower the signal
# In short: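 Transiently transfected HepG2, endogenous TF-driven reporters, 24 h dosing. Readout: RT-PCR plus capillary electrophoresis of fluorescent reporter fragments. Gain or loss of signal fitted bidirectionally against DMSO baseline.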
# [13] = ATG_M_61_CIS: Attagene CIS-FACTORIAL HepG2 Assay for M61 Transcription Factor (Internal Marker) (AID 2282937); settings: HepG2 Attagene CIS-FACTORIAL M61 internal marker reporter; actives raise or lower the signal
# In short: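 Multiplexed reporter mRNA assay, HepG2 human hepatoma cells, 24 h treatment. Signal: FAM-labelled, HpaI-digested RT-PCR fragments by CE. Fit: bidirectional, baseline DMSO.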
# [14] = ATG_EGR_CIS: Attagene CIS-FACTORIAL HepG2 Assay for human Early Growth Response 1 (EGR1) (AID 2282938); settings: HepG2 Attagene CIS-FACTORIAL EGR reporter mRNA; actives raise or lower the signal
# In short: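 Multiplexed cis-reporter system in human hepatoma HepG2 cells, transiently transfected. Cells are dosed for 24 h; reporter transcripts are amplified, fluorescently tagged and sized by capillary electrophoresis, with DMSO as negative control.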
# [15] = ATG_M_19_CIS: Attagene CIS-FACTORIAL HepG2 Assay for M19 Transcription Factor (Internal Marker) (AID 2282939); settings: HepG2 Attagene CIS-FACTORIAL M19 internal marker reporter; actives raise or lower the signal
# In short: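 Signals come from fluorescence of labelled reporter-specific PCR fragments resolved by capillary electrophoresis, following 24 h treatment of HepG2 cells transfected with cis-promoter reporter units; activity was fitted in both directions relative to DMSO.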
# [16] = ATG_ERE_CIS: Attagene CIS-FACTORIAL HepG2 Assay for Estrogen Response Element (ERE) (AID 2282940); settings: HepG2 ERE cis-reporter, Attagene RNA transcript; actives raise or lower the signal
# In short: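 Fluorescence of capillary-separated, FAM-labelled reporter cDNA fragments indicates reporter mRNA levels in HepG2 cells exposed to chemicals for 24 h. Transient transfection with cis-regulated units; data fitted in both directions against DMSO.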
# [17] = ATG_Ets_CIS: Attagene CIS-FACTORIAL HepG2 Assay for human Erythroblast Transformation Specific (ETS) (AID 2282941); settings: HepG2 ETS cis-reporter transcription, actives raise or lower the signal
# In short: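 Cis-regulated reporter mRNA induction in HepG2 (transient transfection), 24 h exposure, RT-PCR plus capillary electrophoresis detection; DMSO serves as negative control and baseline.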
# [18] = target: Hepatocyte nuclear factor 3-beta (Homo sapiens) (UniProt Q9Y261); experiment: ATG_FoxA2_CIS: Attagene CIS-FACTORIAL HepG2 Assay for human Forkhead box A2 (FOXA2) (AID 2282942); settings: HepG2 cis-reporter transcription factor activity, 24 h; actives raise or lower the signal
# Chain of Hepatocyte nuclear factor 3-beta (Homo sapiens) (Q9Y261 whole entry, looked up): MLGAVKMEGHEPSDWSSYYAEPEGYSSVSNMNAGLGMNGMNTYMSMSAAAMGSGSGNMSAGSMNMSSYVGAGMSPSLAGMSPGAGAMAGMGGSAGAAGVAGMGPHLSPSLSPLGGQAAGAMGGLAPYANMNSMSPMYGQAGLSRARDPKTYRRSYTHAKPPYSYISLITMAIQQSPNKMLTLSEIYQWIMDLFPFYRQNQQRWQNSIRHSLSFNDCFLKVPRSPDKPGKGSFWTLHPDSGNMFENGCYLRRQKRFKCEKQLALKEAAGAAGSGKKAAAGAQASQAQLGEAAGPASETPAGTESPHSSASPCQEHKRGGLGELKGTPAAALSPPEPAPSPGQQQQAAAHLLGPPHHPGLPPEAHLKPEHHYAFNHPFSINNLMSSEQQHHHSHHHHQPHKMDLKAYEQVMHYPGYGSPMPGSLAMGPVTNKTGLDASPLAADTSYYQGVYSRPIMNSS
# In short: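 Multiplexed cis-element reporter assay in transiently transfected HepG2. Twenty-four hours post-dosing, RNA was reverse-transcribed, amplified, FAM-labelled, HpaI-digested and separated by CE. Activity gain or loss relative to DMSO.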
# [19] = ATG_FoxO_CIS: Attagene CIS-FACTORIAL HepG2 Assay for human Forkhead box O (FoxO) (AID 2282943); settings: HepG2 Attagene cis-reporter, FoxO element, mRNA; actives raise or lower the signal
# In short: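 Transfected HepG2 reporter cells exposed to test chemical for 24 h; reporter RNA measured by reverse transcription, PCR and fluorescent capillary electrophoresis; curves fitted for increases and decreases against DMSO.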
# [20] = ATG_GATA_CIS: Attagene CIS-FACTORIAL HepG2 Assay for human GATA Binding Protein (AID 2282944); settings: HepG2 GATA cis-element reporter, Attagene multiplex mRNA; actives raise or lower the signal
# In short: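 After transfecting HepG2 cells with multiple cis-regulated reporter units, chemicals are dosed for 24 h; isolated RNA undergoes RT-PCR and fluorescent labeling before capillary electrophoresis, with activity expressed against DMSO.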
smiles,measurement,setting,value
CCCCCCCCCCCCc1ccccc1S(=O)(=O)O,outcome,[1],inactive
same,outcome,[2],inactive
same,outcome,[3],inactive
same,outcome,[4],inactive
same,outcome,[5],inactive
same,outcome,[6],inactive
same,outcome,[7],inactive
same,outcome,[8],inactive
same,outcome,[9],inactive
same,outcome,[10],inactive
same,outcome,[11],inactive
same,outcome,[12],inactive
same,outcome,[13],inactive
same,outcome,[14],inactive
same,outcome,[15],inactive
same,outcome,[16],inactive
same,outcome,[17],inactive
same,outcome,[18],inactive
same,outcome,[19],inactive
same,outcome,[20],inactive
CCCCC(CC)COC(=O)CCCCC(=O)OCc1ccccc1 (stereo not given),outcome,[1],inactive
same,outcome,[2],inactive
same,outcome,[3],inactive
same,outcome,[4],inactive
same,outcome,[5],inactive
same,outcome,[6],inactive
same,outcome,[7],inactive
same,outcome,[8],inactive
same,outcome,[9],inactive
same,outcome,[10],inactive
same,outcome,[11],inactive
same,outcome,[12],inactive
same,outcome,[13],inactive
same,outcome,[14],inactive
same,outcome,[15],inactive
same,outcome,[16],inactive
same,outcome,[17],inactive
same,outcome,[18],inactive
same,outcome,[19],inactive
same,outcome,[20],inactive
OC1CCCCC1,outcome,[1],inactive
same,outcome,[2],inactive
same,outcome,[3],inactive
same,outcome,[4],inactive
same,outcome,[5],inactive
same,outcome,[6],inactive
same,outcome,[7],inactive
same,outcome,[8],inactive
same,outcome,[9],inactive
same,outcome,[10],inactive
same,outcome,[11],inactive
same,outcome,[12],inactive
same,outcome,[13],inactive
same,outcome,[14],inactive
same,outcome,[15],inactive
same,AC50,[16],100 µM (active)
same,outcome,[16],inactive
same,outcome,[17],inactive
same,outcome,[18],inactive
same,outcome,[19],inactive
same,outcome,[20],inactive
O=C(O)Cc1cc(I)c(Oc2cc(I)c(O)c(I)c2)c(I)c1,outcome,[1],inactive
same,AC50,[2],18.3 µM (active)
same,outcome,[2],inactive
same,AC50,[3],29.1 µM (active) and 17.8 µM (active)
same,AC50,[4],22.4 µM (active) and 16.7 µM (active)
same,AC50,[5],14.9 µM (active)
same,outcome,[5],inactive
same,AC50,[6],89.3 µM (active)
same,outcome,[6],inactive
same,AC50,[7],16.5 µM (active) and 122 µM (active)
same,AC50,[8],121 µM (active)
same,outcome,[8],inactive
same,AC50,[9],51 µM (active)
same,outcome,[9],inactive
same,AC50,[10],41.1 µM (active) and 32.5 µM (active)
same,outcome,[11],inactive
same,AC50,[12],113 µM (active)
same,outcome,[12],inactive
same,AC50,[14],22.5 µM (active) and 36.5 µM (active)
same,outcome,[15],inactive
same,outcome,[16],inactive
same,AC50,[17],38.1 µM (active)
same,outcome,[17],inactive
same,AC50,[18],83.7 µM (active)
same,outcome,[18],inactive
same,AC50,[19],46.7 µM (active)
same,outcome,[19],inactive
same,AC50,[20],115 µM (active)
same,outcome,[20],inactive
CCCCC[C@H](O)CC(=O)CCc1ccc(O)c(OC)c1,outcome,[1],inactive
same,outcome,[2],inactive
same,outcome,[3],inactive
same,outcome,[4],inactive
same,outcome,[5],inactive
same,outcome,[6],inactive
same,outcome,[7],inactive
same,AC50,[8],79.2 µM (active)
same,outcome,[9],inactive
same,outcome,[10],inactive
same,outcome,[11],inactive
same,outcome,[12],inactive
same,outcome,[13],inactive
same,outcome,[14],inactive
same,outcome,[15],inactive
same,outcome,[16],inactive
same,outcome,[17],inactive
same,outcome,[18],inactive
same,outcome,[19],inactive
same,outcome,[20],inactive
